SMILES strings stand for the structures. Hit rate of the full screen: of about 2,400 compounds, about 180 (7.5%) were called active. Shown is part of a subset that was picked to be rich in actives. Values without a mark were called inactive.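 How the source made its calls: active means readout below zero, meaning a drop past 3 SD under the dofetilide-free negative control mean; inactive means the rest.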

Sequence of Potassium voltage-gated channel subfamily KQT member 2 (Rattus norvegicus) (O88943 whole entry, looked up): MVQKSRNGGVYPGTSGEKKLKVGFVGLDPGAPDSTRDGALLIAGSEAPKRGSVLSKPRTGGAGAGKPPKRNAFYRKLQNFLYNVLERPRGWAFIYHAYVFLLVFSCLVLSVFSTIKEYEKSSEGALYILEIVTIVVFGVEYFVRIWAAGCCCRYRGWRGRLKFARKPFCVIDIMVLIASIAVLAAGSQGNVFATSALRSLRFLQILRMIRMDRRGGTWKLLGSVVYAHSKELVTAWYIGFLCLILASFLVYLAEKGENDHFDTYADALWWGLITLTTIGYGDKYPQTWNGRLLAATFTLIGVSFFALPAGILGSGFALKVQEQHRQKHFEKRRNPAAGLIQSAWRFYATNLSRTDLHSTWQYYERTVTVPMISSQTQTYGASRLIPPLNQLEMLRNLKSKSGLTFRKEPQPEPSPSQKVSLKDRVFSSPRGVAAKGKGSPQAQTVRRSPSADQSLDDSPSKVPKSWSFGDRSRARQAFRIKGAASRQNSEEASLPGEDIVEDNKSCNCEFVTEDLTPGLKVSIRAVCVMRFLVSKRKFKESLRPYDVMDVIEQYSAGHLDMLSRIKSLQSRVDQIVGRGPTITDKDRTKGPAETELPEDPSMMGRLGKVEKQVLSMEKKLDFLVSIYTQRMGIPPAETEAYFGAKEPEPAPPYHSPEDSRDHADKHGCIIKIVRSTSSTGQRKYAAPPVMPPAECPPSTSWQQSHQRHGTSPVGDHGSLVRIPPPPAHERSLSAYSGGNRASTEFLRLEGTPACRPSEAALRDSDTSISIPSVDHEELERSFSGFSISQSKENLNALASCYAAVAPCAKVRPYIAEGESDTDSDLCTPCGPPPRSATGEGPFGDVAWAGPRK

This test has as its target Potassium voltage-gated channel subfamily KQT member 2 (Rattus norvegicus) (UniProt O88943). Nature of the test: rat KCNQ2 channel inhibition by compounds alone, confirmation, counter-screen for hERG block protector project, cell-based, CHO, FluxOR thallium flux (AID 1946). Conditions: CHO-KCNQ2 cells, FluxOR thallium flux fluorescence; at 10 µM; stronger effect = lower value; zero marks the 3-SD hit cutoff. Background: The purpose of a counterscreen is to sort out artefacts and off-target activity.
In the case of `CSc1nc2c(c(=O)[nH]1)C(c1ccccc1Cl)CC(=O)N2` (centres undefined), the activity change vs negative control was 1.5%.

Take `CC(C)CNC(=S)NC(=O)c1ccc(Cl)cc1`: the activity change vs negative control is 10.6%.

For `Cc1nn(C)c(C(=O)NC(=S)Nc2ccccc2Br)c1Cl`, the activity change vs negative control was 41.3%.

For the compound `CCN(Cc1ccccc1)C(=S)NC(=O)c1ccccc1Br`, the activity change vs negative control is 96.1%.

`CCOC(=O)C(=CNc1cc(C)ccn1)C(=O)OCC`: the activity change vs negative control is 18.2%.

Consider `COC(=O)c1sc(NC(=S)NC(=O)c2ccccc2C)nc1C`, for which the activity change vs negative control was 41%.

With `CCOC(=O)c1c(NS(=O)(=O)Cc2ccccc2)sc2c1CCCC2`, the activity change vs negative control was 62%.

Take `COc1cccc(NC(=O)c2nn(-c3ccc(OC)cc3OC)c(=O)c3ccccc23)c1`: the activity change vs negative control was 15.7%.

As to `COc1ccc(-c2c(C)c3ccc(OCC(C)=O)cc3oc2=O)cc1`, the activity change vs negative control is 4.2%.

On to `Cc1cc(C)cc(OCc2nnc(SCC(=O)Nc3ccccc3)o2)c1`, for which the activity change vs negative control was -2.3% (active).

Take `COc1cc(C2c3c(n[nH]c3C)C(=O)N2c2ccc(C)cc2)ccc1O` (centres undefined): the activity change vs negative control is -5% (active).

For `CC(=O)C1=C(O)C(=O)N(c2cccnc2)C1c1ccc(Cl)cc1` (centres undefined), the activity change vs negative control was -2.8% (active).

On to `O=C(CN1C(=O)COc2ccccc21)NCCCN1CCOCC1`, for which the activity change vs negative control was 6.2%.

In the case of `CCC1(c2ccc(Cl)cc2)NC(=S)N(c2ccc(C)c(C)c2)N1` (centres undefined), the activity change vs negative control is 124%.

As to `CCOC(=O)c1nnn(CC(=O)Nc2cccc(F)c2)c1C(=O)OCC`, the activity change vs negative control is 14.1%.

On to `CC(C)Oc1cccc(C(=O)NC(=S)N2CCN(c3ccc(C(F)(F)F)cc3[N+](=O)[O-])CC2)c1`, for which the activity change vs negative control was 11.4%.

`O=C(CSc1nc2ccccc2o1)NCc1n[nH]c(=O)c2ccccc12`: the activity change vs negative control is 19.1%.

As to `Cc1ccc(OCc2ccoc2C(=O)O)cc1C`, the activity change vs negative control is 45.7%.

As for `Cc1ccccc1NC(=O)CN1C(=O)S/C(=C\c2ccc(-c3cccc(C(=O)O)c3C)o2)C1=O`, the activity change vs negative control is -1% (active).

`CC1CCN(C(=S)NC(=O)c2cccc([N+](=O)[O-])c2)CC1`: the activity change vs negative control was 37.1%.

For the compound `Cc1cccc(/C=N/n2c(COc3ccccc3)n[nH]c2=S)c1`, the activity change vs negative control was 14.1%.

Consider `O=C(COc1ccccc1)Nc1ccc(S(=O)(=O)Nc2ccccn2)cc1`, for which the activity change vs negative control was 0.2%.

For the compound `COCCn1c(SCC(=O)Nc2cc(C)cc(C)c2)nc2ccccc2c1=O`, the activity change vs negative control was 12%.

As to `CNC(=O)CSc1nnc(-c2ccco2)n1-c1ccc(C)cc1`, the activity change vs negative control is -1.9% (active).

With `COc1ccccc1C(=O)NNC(=O)C(=O)Nc1ccc(C)cc1`, the activity change vs negative control is 162%.

As for `COc1ccc(OC)c(S(=O)(=O)Nc2ccc(O)c3ccccc23)c1`, the activity change vs negative control is 1.4%.

On to `COC(=O)Oc1ccc(/C=C/C(=O)OC(C)C)cc1OC(=O)OC`, for which the activity change vs negative control is 24.5%.

Turning to `O=C(O)COc1ccc(NC(=O)c2ccc3c(c2)C(=O)N(C2CCCCC2)C3=O)cc1`, the activity change vs negative control is 21.1%.

With `S=c1nc(-c2ccccc2)[nH]n1-c1ccccc1`, the activity change vs negative control was 73.2%.

Regarding `O=c1c2ccccc2[nH]c(=S)n1CCC1=CCCCC1`, the activity change vs negative control is 49.3%.

`Cc1cccc(/C=N/NC(=O)c2cc(Br)ccc2O)n1`: the activity change vs negative control was 23.8%.

Consider `Cc1[nH]n2c(=O)cc(C(C)(C)C)nc2c1-c1ccccc1`, for which the activity change vs negative control is 38.2%.

Consider `CC(C)Oc1cccc(C(=O)N2CCCC2)c1`, for which the activity change vs negative control was 9.7%.

As to `Cc1ccc(C(=O)N/N=C(/CC(=O)c2cccs2)C(F)(F)F)cc1`, the activity change vs negative control was 28.2%.

As for `COc1ccc(OC(=O)Cc2cccc3ccccc23)cc1`, the activity change vs negative control was 15.2%.

On to `Cn1cnnc1SCC(=O)NCc1ccccc1`, for which the activity change vs negative control was -1.1% (active).

For the compound `O=C(CSc1cn(CC(=O)N2CCCC2)c2ccccc12)NCC1CCCO1` (centres undefined), the activity change vs negative control was -4.5% (active).

For the compound `CCOC(=O)C1CCN(C(=O)COC(=O)c2nn(C)c(=O)c3ccccc23)CC1`, the activity change vs negative control was 8.5%.

For `O=C(Nc1nc(=O)c2ccccc2s1)c1ccc(Cl)cc1`, the activity change vs negative control was 23.9%.

On to `Cc1cccc(Cn2c(O)c(N=NC(=S)Nc3ccccc3F)c3ccccc32)c1`, for which the activity change vs negative control was 5.5%.

Regarding `CN(C)c1oc(-c2ccccc2[N+](=O)[O-])nc1C#N`, the activity change vs negative control is 16.4%.

Consider `CCc1ccc(C(C)NC(=O)c2ccc(F)cc2)cc1` (centres undefined), for which the activity change vs negative control was 43.4%.

In the case of `CC(C)CCNC(=O)CCc1nnc(Cc2c[nH]c3ccccc23)o1`, the activity change vs negative control was -0.6% (active).

In the case of `COc1ccc(-n2c(O)c(/C=C3\C=Nc4ccccc43)c(=O)[nH]c2=O)cc1`, the activity change vs negative control is -8.7% (active).

Take `Cc1cccc(C(=O)NC(=S)NNC(=O)c2ccc(Cl)cc2)c1`: the activity change vs negative control is -7.1% (active).

For `O=C(CCc1ccccc1)Nc1nnc(-c2ccccn2)o1`, the activity change vs negative control is -2.9% (active).

As to `O=c1[nH]c(N2CCN(c3ccccc3)CC2)nc2c1CCCC2`, the activity change vs negative control is 12%.

`CCOC(=O)C(=CNc1cc(C)nn1C(C)(C)C)C(=O)OCC`: the activity change vs negative control is 13%.

Regarding `Cc1ccc(-c2csc(=S)[nH]2)cc1`, the activity change vs negative control is 106%.

Take `CN1CCN(S(=O)(=O)c2cccc(S(=O)(=O)c3ccc(Cl)cc3)c2)CC1`: the activity change vs negative control is 13.6%.

For `CCC1(C)Cc2c(sc3nc(SC)[nH]c(=S)c23)CO1` (centres undefined), the activity change vs negative control is 131%.

Turning to `c1ccc(-c2csc(Nc3ccc4c(c3)OCCO4)n2)cc1`, the activity change vs negative control is 1.2%.

Turning to `CCOC(=O)C1=NN(C(=O)c2cccc(Br)c2)C(O)(C(C)(C)C)C1` (centres undefined), the activity change vs negative control was 111%.

`Nn1c(SCC(=O)Nc2ccccc2F)nnc1C1CCCCC1`: the activity change vs negative control is 10.9%.

Regarding `O=C(CN1C(=O)S/C(=C\c2cccs2)C1=O)Nc1ccc(C(=O)O)c(O)c1`, the activity change vs negative control is 44.5%.

As for `Cc1cc(-c2nnc(SCC(=O)Nc3ccc(C(F)(F)F)cc3)n2C)no1`, the activity change vs negative control was 8.3%.

With `Cc1ccc(/C=C/C(=O)C2C(=O)c3ccccc3C2=O)cc1`, the activity change vs negative control is 69.5%.

Turning to `O=C(NC(=S)NCc1ccccc1)c1cccs1`, the activity change vs negative control is 36.9%.

On to `CCOC(=O)Cc1csc(NC(=S)NC(=O)c2ccccc2Br)n1`, for which the activity change vs negative control is 38.6%.

With `O=C(NC(=S)Nc1ccccc1)c1cccs1`, the activity change vs negative control was 17.9%.

As to `CCc1nnc(NC(=O)COc2ccc([N+](=O)[O-])cc2)s1`, the activity change vs negative control is 15.3%.

`Nn1c(SCC(=O)Nc2ccc(OC(F)F)cc2)nnc1-c1ccco1`: the activity change vs negative control is -0.2% (active).

Regarding `O=C(c1ccc(C(F)(F)F)cc1)C1CCCN(C(=O)CCc2ccncc2)C1` (centres undefined), the activity change vs negative control was 4.7%.

With `Cc1c(C)c2ccc(OCC(=O)N[C@@H](Cc3ccccc3)C(=O)O)cc2oc1=O`, the activity change vs negative control was 11.8%.

For `Cc1[nH]c(-c2ccccn2)nc(=S)c1Cl`, the activity change vs negative control is 107%.

As for `CCOC(=O)C1=NN(C(=O)c2ccccc2)C(O)(c2ccc(C)cc2)C1` (centres undefined), the activity change vs negative control was 32%.

Consider `Cc1ccccc1C(=O)c1cn[nH]c1-c1ccccc1O`, for which the activity change vs negative control is -4.7% (active).

As for `c1ccc(-c2ccnc3nc(N4CCN(c5ccccc5)CC4)nn23)cc1`, the activity change vs negative control was -4.9% (active).

For `Cc1cc(C)cc(NC(=O)CSc2nnc(CN3CCOCC3)n2C)c1`, the activity change vs negative control is 48.6%.

For `Cc1ccc(S(=O)(=O)N(C)C)cc1NC(=S)NC(C)CCCC(C)C` (centres undefined), the activity change vs negative control is -2.5% (active).

On to `COc1cccc(C(=O)NNC(=O)C(=O)Nc2ccc(OC)cc2OC)c1`, for which the activity change vs negative control was 52.6%.

Turning to `CCOc1ccc(/C=C2\CCc3ccccc3C2=O)cc1`, the activity change vs negative control was 10.2%.

As for `Oc1c(Br)cc(Cl)cc1C=Nc1ccccc1Br`, the activity change vs negative control was 57.7%.

Turning to `CCOC(=O)/C(C)=N/NC(=O)c1cccc([N+](=O)[O-])c1`, the activity change vs negative control was 36.5%.

Consider `CC(C)OC(=O)CSc1nnc(C2CCCCC2)n1N`, for which the activity change vs negative control was 6%.

`S=c1[nH]c(-c2ccccc2)cs1`: the activity change vs negative control is 85.5%.

Turning to `CCCOc1ccc(C(=O)NNC(=S)NC(=O)c2ccco2)cc1`, the activity change vs negative control was -4.6% (active).

In the case of `C[n+]1ccccc1/C=C/c1ccc(C#N)cc1`, the activity change vs negative control was 17.3%.

For `Cc1ccc(S(=O)(=O)N2CCOCC2)cc1NC(=O)COC(=O)c1cccnc1Cl`, the activity change vs negative control is -1.4% (active).

In the case of `CCN(CC)C(=S)NC(=O)c1ccc(Cl)cc1Cl`, the activity change vs negative control is 32%.

On to `CN(C)c1ccc(NC(=O)CCCc2ccccc2)cc1`, for which the activity change vs negative control was 29.6%.

For the compound `CCOC(=O)c1ccc(NC(=O)Cn2nnc(-c3ccccc3)n2)cc1`, the activity change vs negative control was -3.4% (active).

As to `O=C(Nc1nc(=S)ss1)c1ccc(Cl)cc1Cl`, the activity change vs negative control was 122%.

Turning to `Cc1ccc(Cl)cc1NC(=O)COC(=O)c1ccccc1O`, the activity change vs negative control is 6.8%.

Turning to `CCn1ncc(Cl)c1C(=O)NC(=S)Nc1ccccc1Br`, the activity change vs negative control was 51.3%.

For the compound `CCCCn1c(N)c(C(=S)NC(=O)CC(C)(C)C)c(=O)n(C)c1=O`, the activity change vs negative control is 40.5%.

Regarding `COc1ccccc1C(=O)NNC(=O)C(=O)NC1CCCCC1`, the activity change vs negative control is 71.2%.

With `COc1cccc2sc(Nc3nnc(-c4ccc(F)cc4)o3)nc12`, the activity change vs negative control was 69.1%.

In the case of `O=C(CS(=O)(=O)Cc1ccccc1)Nc1ccc(Cl)cn1`, the activity change vs negative control is 7.9%.

For the compound `COc1ccccc1Cn1c(=S)[nH]c2ccc(Br)cc2c1=O`, the activity change vs negative control was 7.2%.

In the case of `CC1CCCN(C(=O)COC(=O)c2cc(-c3cccs3)nn2-c2ccccc2)C1` (centres undefined), the activity change vs negative control was -2.5% (active).

`Cc1ccccc1OC(=O)n1c(=S)oc2cc(Cl)ccc21`: the activity change vs negative control was 33.4%.

In the case of `C=CCOc1ccccc1/C=c1\sc2nc(=O)c(C)nn2c1=O`, the activity change vs negative control is 6.3%.

Consider `COc1cc(OC)cc(C(=O)OCC(=O)N(C)c2ccccc2)c1`, for which the activity change vs negative control was -0.3% (active).

With `COc1ccccc1NC(=S)NC(=O)c1ccc(-c2ccc(Cl)cc2)o1`, the activity change vs negative control is 16.7%.

For the compound `O=C(NCc1cccs1)C1CCC(CNS(=O)(=O)c2cccs2)CC1` (centres undefined), the activity change vs negative control is -0.3% (active).

As for `O=C1C=C(Nc2cccc3cccnc23)c2ccccc2C1=O`, the activity change vs negative control is 14.9%.

Turning to `Cc1cc(C)c(-c2cc(NC(=O)COC(=O)c3ccc(NC(=O)CC#N)cc3)n(-c3ccccc3)n2)cc1C`, the activity change vs negative control is 7.4%.

As to `O=C(Cn1nnc(-c2cccc(C(F)(F)F)c2)n1)N1CCCCCC1`, the activity change vs negative control was 44.7%.

For `O=S(=O)(NC(=S)NC1CCCCC1)c1ccc(Br)cc1`, the activity change vs negative control was 36.7%.

As to `CCOC(=O)c1sc(NC(=S)NC(=O)c2ccccc2)nc1C`, the activity change vs negative control is 20.3%.

Take `CCCOc1ccc(OC(=O)c2ccc(Br)o2)cc1`: the activity change vs negative control is 20.9%.

For the compound `O=C(NC(=S)Nc1ccc(C(F)(F)F)cc1)c1csnn1`, the activity change vs negative control was 110%.

Regarding `CCSc1nnc(NC(=O)CC(C)C)s1`, the activity change vs negative control is 10.8%.

(Values after PubChem BioAssay AID1946 (Johns Hopkins Ion Channel Center, 2009).)
